Laboratory results: PubChem BioAssay AID1159580 (chemical genetic matrix, 2015)
Among all 5,500 compounds or so, about 2,000 (36%) were called active. Another 18% or so got no clear call; they are omitted. No stated cut-off is given here; in the data, active means normalized growth mostly below about 0.91 (no sharp cut-off); inconclusive means no clear call, values can overlap the other calls; inactive means mostly above about 0.92. The list shows a part of the results.

Assay: chemical genetic growth profiling, strain panel (AID 1159580);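 further: tested at 20 µM; growth read once vehicle control cultures reached saturation at 30 °C; 1 = growth at the plate median or of vehicle wells; lower values mean less growth of the strain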
Settings: S. cerevisiae deletion strains, growth OD
[1] = locus YAR019C, strain CDC15, hits give low values
[2] = locus YBL105C, strain PKC1, hits give low values
[3] = locus YBR135W, strain CKS1, hits give low values
[4] = locus YBR136W, strain MEC1, hits give low values
[5] = locus YBR160W, strain CDC28, hits give low values
[6] = locus YDL017W, strain CDC7, hits give low values
[7] = locus YDL028C, strain MPS1, hits give low values
[8] = locus YDL101C, strain DUN1, hits give low values
[9] = locus YDL108W, strain KIN28, hits give low values
[10] = locus YDL132W, strain cdc53, hits give low values
[11] = locus YDL214C, strain PRR2, hits give low values
[12] = locus YDR052C, strain DBF4, hits give low values
[13] = locus YDR054C, strain cdc34, hits give low values
[14] = locus YDR226W, strain ADK1, hits give low values
[15] = locus YDR477W, strain SNF1, hits give low values
[16] = locus YER123W, strain YCK3, hits give low values
[17] = locus YER133W, strain GLC7, hits give low values
[18] = locus YFL009W, strain cdc4, hits give low values
[19] = locus YFL029C, strain CAK1, hits give low values
[20] = locus YFR003C, strain YPI1, hits give low values
[21] = locus YFR019W, strain FAB1, hits give low values
[22] = locus YFR028C, strain CDC14, hits give low values
[23] = locus YGR040W, strain KSS1, hits give low values
[24] = locus YGR052W, strain FMP48, hits give low values
[25] = locus YGR092W, strain DBF2, hits give low values
[26] = locus YHR030C, strain SLT2, hits give low values
[27] = locus YHR079C, strain IRE1, hits give low values
[28] = locus YHR082C, strain KSP1, hits give low values
[29] = locus YHR205W, strain SCH9, hits give low values
[30] = locus YIL147C, strain SLN1, hits give low values
[31] = locus YJL095W, strain BCK1, hits give low values
[32] = locus YJL128C, strain PBS2, hits give low values
[33] = locus YJL157C, strain FAR1, hits give low values
[34] = locus YJR016C, strain ILV3, hits give low values
[35] = locus YJR066W, strain TOR1 (second series), hits give low values
[36] = locus YJR066W, strain TOR1, hits give low values
[37] = locus YKL048C, strain ELM1, hits give low values
[38] = locus YKL101W, strain HSL1, hits give low values
[39] = locus YKL193C, strain SDS22, hits give low values
[40] = locus YKL203C, strain TOR2, hits give low values
[41] = locus YLR113W, strain HOG1, hits give low values
[42] = locus YLR133W, strain CKI1, hits give low values
[43] = locus YLR403W, strain SFP1, hits give low values
[44] = locus YML070W, strain DAK1, hits give low values
[45] = locus YMR001C, strain CDC5, hits give low values
[46] = locus YMR205C, strain PFK2 (second series), hits give low values
[47] = locus YMR277W, strain FCP1, hits give low values
[48] = locus YNL006W, strain LST8, hits give low values
[49] = locus YNL020C, strain ARK1, hits give low values
[50] = locus YNL161W, strain CBK1, hits give low values
[51] = locus YNL183C, strain NPR1, hits give low values
[52] = locus YNL207W, strain RIO2, hits give low values
[53] = locus YNL222W, strain SSU72, hits give low values
[54] = locus YNL307C, strain MCK1 (second series), hits give low values
[55] = locus YOL078W, strain AVO1, hits give low values
[56] = locus YOL136C, strain PFK27, hits give low values
[57] = locus YOR061W, strain CKA2, hits give low values
[58] = locus YOR119C, strain RIO1, hits give low values
[59] = locus YOR231W, strain MKK1, hits give low values
[60] = locus YOR329C, strain SCD5, hits give low values
[61] = locus YPL031C, strain PHO85, hits give low values
[62] = locus YPL153C, strain RAD53, hits give low values
[63] = locus YPL204W, strain HRR25, hits give low values
[64] = locus YPL209C, strain IPL1, hits give low values
[65] = locus YPL256C, strain CLN2, hits give low values
[66] = locus YPR025C, strain CCL1, hits give low values
[67] = locus YPR106W, strain ISR1, hits give low values
[68] = locus YPR111W, strain DBF20, hits give low values
[69] = strain NNK1, hits give low values
[70] = strain TSCII, hits give low values
[71] = locus YAL040C, strain CLN3, hits give low values
[72] = locus YCL061C, strain MRC1 (second series), hits give low values
[73] = locus YDR363W, strain ESC2, hits give low values
[74] = locus YER002W, strain NOP16, hits give low values
[75] = locus YGR078C, strain PAC10, hits give low values
[76] = locus YJR075W, strain HOC1, hits give low values
[77] = locus YMR263W, strain SAP30, hits give low values
[78] = locus YMR307W, strain GAS1, hits give low values
[79] = locus YNL128W, strain TEP1, hits give low values
[80] = locus YNL175C, strain NOP13, hits give low values
[81] = locus YNL197C, strain WHI3, hits give low values
[82] = locus YNL224C, strain SQS1, hits give low values
[83] = locus YNL322C, strain KRE1, hits give low values
[84] = locus YOR083W, strain WHI5 (second series), hits give low values
[85] = locus YPL055C, strain LGE1, hits give low values
[86] = locus YPL241C, strain CIN2, hits give low values
[87] = locus YAL013W, strain DEP1, hits give low values
[88] = locus YDR150W, strain NUM1, hits give low values
[89] = locus YNL153C, strain GIM3, hits give low values

Measured: normalized growth

Cc1oc(C(C)(C)C)cc1-c1cc(N)n(-c2ccc(I)cc2)n1
active: [26] 0.717 | [41] 0.815 | [47] 1.13 [resistant]
inactive: [1] 1 | [2] 1.01 | [3] 1.02 | [4] 0.992 | [5] 1.01 | [6] 1.01 | [7] 0.976 | [8] 0.987 | [9] 1.02 | [10] 1.01 | [11] 1.15 | [12] 1 | [13] 1.01 | [14] 0.987 | [15] 0.956 | [16] 0.946 | [17] 0.992 | [18] 0.992 | [19] 0.995 | [20] 1 | [21] 0.967 | [22] 1 | [23] 0.985 | [24] 0.985 | [25] 0.882 | [27] 0.894 | [28] 0.957 | [29] 0.885 | [30] 0.997 | [31] 0.851 | [32] 0.961 | [33] 0.979 | [34] 1.01 | [35] 0.936 | [36] 0.903 | [37] 0.98 | [38] 0.948 | [39] 1.02 | [40] 1.05 | [42] 0.943 | [43] 0.965 | [44] 0.971 | [45] 1 | [46] 0.94 | [48] 1.01 | [49] 0.968 | [50] 1.02 | [51] 0.988 | [52] 1.02 | [53] 1.03 | [54] 0.935 | [55] 1.03 | [56] 0.959 | [57] 0.944 | [58] 0.972 | [59] 0.927 | [60] 1.01 | [61] 0.983 | [62] 0.987 | [63] 0.964 | [64] 1.01 | [65] 0.892 | [66] 1.01 | [67] 0.992 | [68] 0.989 | [69] 1 | [70] 1.01

C[C@@H](N)Cc1cnc[nH]1
inactive: [71] 0.96 | [72] 1.01 | [73] 1.02 | [74] 1.01 | [75] 1.02 | [76] 1.02 | [77] 1.01 | [78] 1.02 | [79] 1.01 | [80] 1.01 | [81] 1.02 | [82] 1.02 | [83] 1.02 | [84] 1.04 | [85] 1.03 | [86] 1.01

C/C(O)=C(\C#N)C(=O)Nc1cc(Br)ccc1Br
inactive: [87] 0.98 | [71] 1.01 | [72] 0.99 | [88] 0.989 | [73] 1.05 | [74] 1 | [75] 0.97 | locus YGR229C, strain SMI1, hits give low values 1.01 | [76] 1.02 | [77] 0.969 | [89] 0.999 | [80] 0.959 | [81] 0.961 | [82] 0.967 | [83] 0.983 | [84] 0.972 | [86] 0.98

O=C(Nc1ccccc1Sc1ccc([N+](=O)[O-])cc1[N+](=O)[O-])C(Cl)(Cl)Cl
inactive: [1] 0.972 | [2] 0.972 | [3] 0.973 | [4] 0.97 | [5] 0.983 | [6] 0.975 | [7] 0.973 | [8] 0.976 | [9] 0.958 | [10] 0.983 | [11] 0.987 | [12] 0.974 | [13] 0.971 | [14] 0.965 | [15] 0.977 | [16] 0.986 | [17] 0.969 | [18] 0.96 | [19] 0.973 | [20] 0.965 | [21] 0.984 | [22] 0.966 | [23] 0.975 | [24] 1.02 | [25] 0.985 | [26] 1.02 | [27] 0.967 | [28] 1.06 | [29] 0.795 | [30] 0.972 | [31] 1.01 | [32] 0.92 | [33] 0.97 | [34] 0.971 | [35] 0.967 | [36] 1.1 | [37] 0.976 | locus YKL067W, strain YNK1, hits give low values 0.982 | [38] 1 | [39] 0.965 | [40] 1.02 | [41] 1.04 | [42] 0.977 | [43] 0.873 | [44] 0.998 | [45] 0.975 | [46] 0.973 | [47] 0.955 | [48] 0.991 | [49] 0.994 | [50] 0.968 | [51] 1.1 | [52] 0.967 | [53] 0.976 | [54] 1 | [55] 0.978 | [56] 0.982 | [57] 0.98 | [58] 1.05 | [59] 1.08 | [60] 0.986 | [61] 0.959 | [62] 0.975 | [63] 0.966 | [64] 0.971 | [65] 0.996 | [66] 0.991 | [67] 0.952 | [68] 0.964 | [69] 0.972 | [70] 0.981

O=C(Nc1ccc(Br)cc1Cl)C(Cl)(Cl)Cl
active: [26] 0.635 | [76] 0.888 | locus YLR039C, strain RIC1, hits give low values 0.609 | locus YLR262C, strain YPT6, hits give low values 0.635 | [78] 0.56 | locus YOL006C, strain TOP1, hits give low values 0.681 | locus YPR135W, strain CTF4, hits give low values 0.64
inactive: [87] 0.975 | locus YBR229C, strain ROT2, hits give low values 0.964 | [8] 0.996 | [88] 0.97 | locus YEL061C, strain CIN8, hits give low values 0.945 | [75] 0.943 | locus YHR087W, strain rtc3, hits give low values 0.935 | locus YJR043C, strain POL32, hits give low values 0.957 | locus YKL190W, strain CNB1, hits give low values 0.941 | locus YLR058C, strain SHM2 (second series), hits give low values 0.94 | locus YLR085C, strain ARP6, hits give low values 0.782 | locus YML094W, strain GIM5, hits give low values 1.04 | locus YMR219W, strain ESC1, hits give low values 0.955 | [77] 0.963 | [89] 0.962 | locus YNL298W, strain CLA4 (second series), hits give low values 0.855 | [83] 0.95 | locus YNR030W, strain Alg12, hits give low values 0.935 | [85] 0.956 | [86] 1.02

Oc1ccc2c3c1O[C@H]1[C@@H](O)CC[C@@]4(O)C(C2)N(CC2CCC2)CCC314 (stereo partly specified)
inactive: [71] 1.01 | [72] 0.998 | [88] 1.01 | [73] 1.01 | [74] 1 | [77] 1 | [78] 0.998 | [79] 0.995 | [89] 1.01 | [80] 1.01 | [81] 1.03 | [82] 1.02 | [83] 1.01 | [84] 0.984 | [86] 1
